# The entries come from a sample that favours hits as a whole.
# AmpC inh detg = qHTS Inhibitors of AmpC Beta-Lactamase (assay with detergent) | P00811 | AmpC hydrolysis of nitrocefin, absorbance 480 nm, 0.01% Triton | Potency, µM (highest dose often 114 µM), for the others: top-dose activity change, negative = inhibition, actives largely listed as inhibitors | 0.041% of 370,000 active | AID 485294, 2010;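 also: potency is read from the fitted curve at half-maximal effect; 0% = no-compound wells and -100% = no-enzyme wells; nearly all actives have a fitted effect of over 25% in size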
# Target sequence (P00811 whole entry, looked up): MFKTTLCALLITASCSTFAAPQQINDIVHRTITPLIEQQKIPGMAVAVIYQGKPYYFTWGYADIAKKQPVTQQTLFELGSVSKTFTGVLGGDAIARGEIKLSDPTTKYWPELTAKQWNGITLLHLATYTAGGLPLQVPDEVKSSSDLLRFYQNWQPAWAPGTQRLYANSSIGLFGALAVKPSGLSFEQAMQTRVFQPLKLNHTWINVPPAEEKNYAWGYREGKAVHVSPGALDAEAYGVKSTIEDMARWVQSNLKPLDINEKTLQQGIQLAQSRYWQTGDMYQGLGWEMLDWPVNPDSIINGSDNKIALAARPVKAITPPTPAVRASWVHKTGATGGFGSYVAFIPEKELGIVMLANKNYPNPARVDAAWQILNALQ
#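 AmpC (5.3 nM in the dispensed reagent) in 20 mM phosphate pH 7.0 with 0.01% (detergent screen) or 0.0001% Triton X-100 was preincubated with compounds for 15 min at room temperature. Nitrocefin was then added from an 800 uM solution, and hydrolysis was followed at 480 nm.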
# SARS PLpro yeast = qHTS of Yeast-based Assay for SARS-CoV PLP; S. cerevisiae expressing SARS-CoV PLpro, growth rescue; 0.19% of 330,000 active; Potency, µM (highest dose often 32.9 µM), without a hit: top-dose activity, positive = growth rescue, usual class: activators; calls by dose curve; also: potency is read from the fitted curve at half-maximal effect; 0% is about no effect; nearly all actives have a fitted effect of over 55% in size
# Cycloheximide cs = Cycloheximide Counterscreen for Small Molecule Inhibitors of Shiga Toxin | cell reporter, cycloheximide protein synthesis inhibition counterscreen | 12% of 300,000 active | max response, %; in the data active = max response mostly above about 13%, no sharp cut-off; inactive = mostly below about 14%; also: read at 38.3 µM for the half of the compounds with a filed dose; 0% is about no effect
# AMA1 RON2 block = qHTS for Inhibitors of AMA1-RON; Towards Development of Antimalarial Drug Lead: Primary Screen; Plasmodium falciparum AMA1 (3D7) - RON2 peptide interaction; AlphaScreen AMA1-biotinylated RON2 peptide binding; Potency, µM (series often up to 58.2 µM), without a hit: at the top dose activity change, negative = inhibition, most hits filed as inhibitors; 0.2% of 360,000 active; AID 720542, 2013;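 also: potency is read from the fitted curve at half-maximal effect; 0% = vehicle wells and -100% = peptide control; nearly all actives have a fitted effect of over 45% in size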
#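 AMA1 (3D7) with his tag at 25 nM final met compounds first, then biotinylated RON2 peptide at 25 nM; detection used donor plus acceptor beads, 10 µg/mL apiece, read by AlphaScreen after 30 min at room temperature.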
# Shiga inhibitor = A qHTS for Small Molecule Inhibitors of Shiga Toxin; Vero cells, Shiga toxin protein synthesis inhibition reporter; inhibition, % at 38.7 µM; 9.2% of 290,000 active; in the data active = inhibition mostly above about 28%, no sharp cut-off; inactive = mostly below about 43%; also: 0% is about no effect
# AmpC inh no detg = qHTS Inhibitors of AmpC Beta-Lactamase (assay without detergent). AmpC nitrocefin hydrolysis, absorbance 480 nm, 0.0001% Triton. AID 485341, 2010. 0.52% of 330,000 active. Potency, µM (doses to about 57.1 µM), inactives show at the top dose activity change, negative = inhibition, actives largely listed as inhibitors. P00811;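 also: potency is read from the fitted curve at half-maximal effect; plate controls were no compound for no effect and no enzyme for full effect; nearly all actives have a fitted effect of over 20% in size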
#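 20 mM phosphate pH 7.0 + 0.01% (detergent screen) or 0.0001% Triton X-100; 5.3 nM AmpC reagent; cpd preinc 15 min RT; nitrocefin (800 uM stock) to start; A480 q20 s × 4 min; Activity was normalised to no-enzyme and no-compound control wells.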
# An asterisk follows results filed as active; ? = inconclusive; . = no result given; + = active, no number; [ ] = dose if it differs, or a comment. Unless noted, calls follow the shape of the dose curve; as a rule, active = well fitted curve in the direction sought with a large enough effect; inconclusive = small, poorly fitted or top-dose-only effect, or another doubt; inactive = no such curve, though single readings can be large; an effect the other way counts as inactive or inconclusive.
SMILES,AmpC inh detg,SARS PLpro yeast,Cycloheximide cs,AMA1 RON2 block,Shiga inhibitor,AmpC inh no detg
CC(C)=C1C2CCC1C1C(=O)N(c3ccc4c(c3)OCO4)C(=O)C21 (centres undefined),-2%,-2%,-5,-3%,-4,-51%
COc1ccc(NS(=O)(=O)c2cccc(C(=O)N3CCOCC3)c2)cc1,.,.,.,3%,.,.
CCSc1ccccc1-c1nc(-c2ccncc2)no1,9%,-10%,26*,14%,35,7%
COc1ccc(C(=O)NC(=S)N(C)C2CCCCC2)cc1,-15%,9%,36*,77%,50*,-13%
CCC(C)NC(=O)c1ccc(C(=O)c2ccccc2)cc1 (centres undefined),?,3%,40*,6%,71*,-8%[11.4 µM]
COc1ccc(/C=C/c2nc3ccccc3n2Cc2ccc(OC)c(OC)c2)cc1,-2%,0%,70*,0%,57*,27%
Cc1ccc(NC(=O)CCOc2ccccc2)c(C)c1,0%,-3%,13*,-3%,39,-5%
N#Cc1c(NC(=O)c2ccccc2)sc2c1CCCCC2,?,-1%,48*,4%,55*,-29%
Cc1ccccc1CS(=O)(=O)CCC(=O)NCCCN1CCN(c2ccccc2F)CC1,-5%,-2%,-7,-2%,-3,108%
COc1ccc(OC(=O)c2c(C)nn(-c3ccccc3)c2C)cc1,0%,-1%,52*,-15%,70*,20%
N#CCC(=O)Nc1ccc(C(=O)OCC(=O)c2ccc3c(c2)OCCO3)cc1,-6%,-3%,48*,7%,68*,-56%
Cc1[nH]c2ccccc2c1/C=N/NC(=O)c1cccc(S(=O)(=O)Nc2ccccc2Cl)c1,-10%,13%,-2,-3%,-6,-28%
O=C(COC(=O)Cc1c(Cl)cccc1Cl)NCC1CCCO1 (centres undefined),8%,0%,11,9%,-4,5%
Cc1ccc(-c2nc(N3CCN(C)CC3)c3ccccc3n2)cc1,-19%,-6%,12*,8%,11,74%
COC(=O)c1ccc(NC(=O)CN(c2ccc(OC)cc2)S(C)(=O)=O)cc1,-12%,-5%,53*,-16%,63*,-39%
O=C(Nc1ccc2c(c1)CCC2)c1cccs1,-1%,-4%,54*,13%,62*,-28%
COc1ccc(OC)c(NC(=O)c2ccccc2N(Cc2ccccc2)S(C)(=O)=O)c1,4%,0%,-1,-3%,13,35%
Cc1cccc(Nc2nnc(SCC(=O)c3ccc(O)cc3O)s2)c1,-9%,3%,19,3%,27,-49%
CC(C)OCc1cc(CN2CCN(c3ccccc3)CC2)c(O)c2ncccc12,19%,.,.,.,.,.
COc1ccc(CNC(=O)c2csc(Cc3ccccc3)n2)cc1,1%,?,21*,9%,64*,?
O=C(Nc1ccc(Cl)c([N+](=O)[O-])c1)c1ccco1,-7%,-16%,20*,-6%,33,-19%
COc1ccc(CCN(C)Cc2ccncc2)cc1OC,-11%,5%,-3,-20%,-10,-23%
O=c1c2ccccc2nc2ccc(NCc3cccs3)nn12,?,11%,54*,-5%,59*,-14%
CCCOc1cccc(C(=O)N/N=C/c2ccoc2)c1,3%,-10%,31*,14%,28,-34%
COc1ccc(CN(C(=O)c2cc3ccccc3oc2=O)C2CCS(=O)(=O)C2)cc1OC (centres undefined),4%,-2%,45*,4%,98*,1%
COc1ccc(-c2nnc(NC(=O)c3c(OC)cccc3OC)s2)cc1,-11%,8%,1,-6%,33,-2%
